Only some compounds are listed: those with a hit (about 12% of all), similar ones and a draw of the others.
HP1b chromo inh – inhibitors of HP1-beta chromodomain binding to methylated histone tails. P83916. AlphaScreen HP1-beta / biotin-H3K9me3 peptide binding. Potency, µM (doses to about 114 µM), actives largely listed as inhibitors. hit rate 0.56% among 390,000; note: nearly all actives have a fitted effect of over 70% in size
Target sequence (P83916 whole entry, looked up): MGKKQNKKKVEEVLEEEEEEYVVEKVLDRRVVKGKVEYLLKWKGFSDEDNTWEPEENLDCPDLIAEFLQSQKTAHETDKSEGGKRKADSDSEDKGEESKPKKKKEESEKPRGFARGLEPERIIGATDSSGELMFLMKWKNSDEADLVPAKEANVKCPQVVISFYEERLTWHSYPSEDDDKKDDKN
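HP1-beta protein (50 nM final) preincubated 30 min at room temperature with biotinylated H3(1-18)K9me3 peptide (50 nM) in PBS pH 7.4, 0.01% Tween-20, then compound added for 30 min. AlphaScreen streptavidin donor/nickel chelate acceptor beads (10 ug/mL final), 30 min dark, luminescence read.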
L3MBTL1 block – L3MBTL1 (human) inhibition | AlphaScreen L3MBTL1–H3K9me1 peptide binding | Potency, µM (titrated, usually from 57.1 µM), usual class: inhibitors | hit rate 0.66% among 230,000 | AID 485360; note: nearly all actives have a fitted effect of over 60% in size
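Read-out is AlphaScreen signal from streptavidin donor and nickel chelate acceptor beads (10 ug/mL final each) bridging L3MBTL1 (50 nM) and biotinylated K9-monomethylated H3(1-15) peptide (75 nM), after 30 min compound exposure at room temperature.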
Sfp inh – inhibitors of Bacillus subtilis Sfp phosphopantetheinyl transferase | hit rate 3.5% among 310,000 | Biochemical Sfp PPTase activity, qHTS | Q9F4F7 | AID 1490 | Potency, µM, usual class: inhibitors;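 note: the enzyme is Sfp with the accession as filed and its product quenches rhodamine fluorescence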
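With Hepes-Na pH 7.6 buffer containing 10 mM MgCl2, Sfp (15 nM) modified BHQ-2-YbbR (12.5 uM) using rhodamine-CoA (5 uM). Two reads 30 minutes apart at 525/598 nm yielded each well's rate.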
G9a inh – inhibitors of human histone lysine methyltransferase G9a; hit rate 8.8% among 350,000; Q96KQ7; G9a H3K9 monomethylation, AlphaScreen, 2 h; Potency, µM (series often up to 102 µM), usual class: inhibitors; note: nearly all actives have a fitted effect of over 75% in size
Target sequence (Q96KQ7 913-1193 limits assumed): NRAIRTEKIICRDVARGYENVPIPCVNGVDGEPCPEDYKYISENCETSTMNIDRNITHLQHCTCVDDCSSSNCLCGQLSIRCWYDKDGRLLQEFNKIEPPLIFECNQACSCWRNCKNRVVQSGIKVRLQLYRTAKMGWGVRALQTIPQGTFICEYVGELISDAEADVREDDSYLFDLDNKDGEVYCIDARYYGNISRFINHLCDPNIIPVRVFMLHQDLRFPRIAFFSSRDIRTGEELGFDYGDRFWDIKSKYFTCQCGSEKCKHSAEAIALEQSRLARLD
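Chemiluminescent proximity detection of H3K9 monomethylation, read after 10 min bead incubation in the dark. Reaction: 20 nM G9a, 500 nM biotin-H3K9 peptide, 20 uM SAM cofactor, 2 h, room temperature, following 15 min enzyme-compound preincubation.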
JMJD2A Tudor – blocks the human JMJD2A Tudor domain. AID 504339. AlphaScreen JMJD2A-Tudor / H3K4me3 peptide binding. hit rate 4.4% among 390,000. Potency, µM (highest dose often 114 µM), hits mostly inhibitors; note: nearly all actives have a fitted effect of over 50% in size
BAZ2B inh – BAZ2B (human) inhibition. AlphaScreen BAZ2B-H3K14Ac peptide displacement. hit rate 4.4% among 360,000. Potency, µM (highest dose often 114 µM), hits mostly inhibitors. AID 504333. Q9UIF8; note: nearly all actives have a fitted effect of over 60% in size
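Compounds, titrated to a top concentration of 110 uM, were incubated 30 min at room temperature with preformed BAZ2B/acetyl-K14 H3 peptide complex (50 nM each). Proximity signal was measured by AlphaScreen after 20 min with beads.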
Hits are given with their value; n = inactive; u = inconclusive; x = no result shown; [ ] = another dose, or the depositor's remark. Calls come from the whole dose curve; as a rule, active = well fitted curve in the direction sought with a large enough effect; inconclusive = small, poorly fitted or top-dose-only effect, or another doubt; inactive = no such curve, though single readings can be large; an effect the other way counts as inactive or inconclusive.

SMILES | HP1b chromo inh | L3MBTL1 block | Sfp inh | G9a inh | JMJD2A Tudor | BAZ2B inh
CCOC(=O)c1cc(C)[nH]c(=S)c1C#N | n | n | 39.8µM | n[0.501 µM] | 6.31µM | u
O=C(NNc1ccc(Cl)cc1)c1cccs1 | n | n | n | 10µM | n | n
O=C(O)c1cccnc1SC1CC(=O)N(c2ccccc2)C1=O (stereo unspecified) | n | x | n | 56µM | n | n
CC1(OC(=O)C2CCCC2)C(=O)C=C2C=C(c3ccsc3)OC=C2C1=O (stereo unspecified) | u | x | n | u | u | 50µM
COC(=O)c1ccc(NC(=O)c2cc(=O)c3ccc(C)cc3o2)cc1 | n | x | x | n | n | n
COC(=O)c1cccc2c1-c1ccccc1/C2=N\NC(N)=O | n | x | n | n[2.33 µM] | n | n
O=[N+]([O-])c1cccc(-c2n[nH]c(=S)n2Cc2ccccc2)c1 | n | n | n | 1.78µM | 79.4µM | n
CN(C)c1ccc(NC(=O)C(=O)C2C(=O)Nc3ccccc32)cc1 (stereo unspecified) | n | n | n | 56.2µM | n | n
FC(F)(F)c1ccc(Cl)c(-n2c(Cc3cccs3)n[nH]c2=S)c1 | n | n | 79µM | x | u | u
CC(C)c1ccc2c(c1)C(c1ccc(N3CCOCC3)cc1)=NNC(c1cccs1)=N2 | n | n | n | 45µM | u | u
O=C(Sc1cccc2cccnc12)c1ccc(F)cc1 | x | 4.47µM | u | u | x | u
Cc1cccc(NC(=O)c2ccc(CNS(=O)(=O)c3ccc4c(c3)C(C)(C)C(=O)N4C)cc2)c1 | n | x | x | n | n | n
COc1ccc(OC(=O)C2CC(=O)N(c3ccc(C)cc3)C2)cc1 (stereo unspecified) | n | n | n | u | n | n
CCN(C(=O)Cn1cc(C(=O)c2ccc(F)cc2)c(=O)c2ccc(C)nc21)c1cccc(C)c1 | n | x | x | n | n | n
O=S(=O)(N/N=C/c1ccc(OC2CSC2)cc1)c1ccccc1 | n | n | n | u | n | n
O=C(Oc1ccc(C(=S)N2CCOCC2)cc1)c1cccc(Cl)c1 | u | n | 39.8µM | 44.7µM | n | n
COc1ccc(C2C(=O)N(C3CCCCC3)CC(=O)N2CCc2ccc(C)cc2)cc1OC (stereo unspecified) | n | x | x | n | n | n
COc1ccc(N2CCN(C(=O)c3ccc(Br)cc3)CC2)c([N+](=O)[O-])c1 | u | n | n | 45µM | 79µM | 25µM
O=c1cnc2cnc(OCc3ccccc3)nc2n1Cc1ccc(F)cc1 | x | x | n | n[12.7 µM] | x | x
COc1cc(/C=C/C(C)=NNc2ccccc2)ccc1O | u | x | x | x | 50µM | x
Cc1ccc(Cn2c(CN3CCN(C(=O)c4ccco4)CC3)nc3c2c(=O)n(C)c(=O)n3C)cc1 | n | n | n | 50.1µM | n | n
CCc1cccc(CC)c1NC(=O)c1cccc(N)c1 | u | x | n | n[12.7 µM] | 56.2µM | n
Nc1c(C(=O)Nc2cccc(F)c2)c2ccccn2c1C(=O)c1ccccc1 | n | x | x | n | n | n
COCCCNC(=S)N/N=C/c1cccc(OC)c1O | n | n | n | x | u | 6.3µM
Cc1ccc(C(=O)CSc2ccc(-c3ccncc3)nn2)cc1 | n | x | n | 40µM | n | u
SMILES | HP1b chromo inh | L3MBTL1 block | Sfp inh | G9a inh | JMJD2A Tudor | BAZ2B inh
O=C(c1cnc(N2CCOCC2)c2ccccc12)N1CCN(c2ccccc2)CC1 | n | x | x | n | n | n
O=C(NCCOc1ccccc1)C1Nc2ccc(OC(F)(F)F)cc2C2C=CCC12 (stereo unspecified) | n | x | x | x | n | x
CN1CCc2c(sc3nc(SCC(=O)NCc4ccco4)n(-c4ccccc4)c(=O)c23)C1 | n | x | n | 45µM | n | u
S=C(NCCc1cnc[nH]1)NC1CCCC1 | n | n | n | n | n | n
COC(=O)C(CC(C)C)N1CCC(=O)c2ccccc2S1(=O)=O (stereo unspecified) | n | x | n | u | n | n
CCOC(=O)c1c(NC(=O)C2CCCO2)sc(C(N)=O)c1C (stereo unspecified) | n | n | n | u | n | n
CN(c1ccc(Cl)cc1)S(=O)(=O)c1nnc(NC(=O)c2ccco2)s1 | n | x | n | n | n | n
O=C(CSc1nnc(COc2ccccc2)o1)NCCc1ccccc1 | u | n | n | n | 3.2µM | n
CC(=C/C(=O)O)/C=C/c1ccc([N+](=O)[O-])cc1 | n | n | n | 56µM | n | u
Cc1ccc(NC(=O)CNCc2ccc(Cl)cc2Cl)cc1S(=O)(=O)N(C)C | 35µM | x | 79µM | 10µM | 20µM | 25µM
O=[N+]([O-])c1ccc(-c2nc(C(Cl)Cl)c3ccccc3n2)cc1 | n | n | n | 22µM | n | u
O=C(NCc1ccccc1F)C1CCN(c2nn3cc(-c4ccc(F)cc4)nc3s2)CC1 | n | x | x | n | n | n
Cn1cc([N+](=O)[O-])c(C(=O)NNC(=O)c2ccc([N+](=O)[O-])cc2)n1 | u | n | n | 45µM | u | n
N#CCc1ccc(Oc2ncc(C(F)(F)F)cc2Cl)cc1 | n | n | n | n | n | n
CC(C)CNC(=O)C1Nc2ccc(C(F)(F)F)cc2C2C=CCC12 (stereo unspecified) | n | x | x | x | n | x
COc1cc(C2CC(=O)Oc3ccc(O)cc32)cc(OC)c1OC (stereo unspecified) | x | x | 50µM | 16µM | x | x
CCOC(=O)c1c(NC(=O)c2noc(C)c2[N+](=O)[O-])sc(C(C)=O)c1C | n | x | n | 39.8µM | n | n
c1ccc2c(c1)CCC[C@H]2Nc1nc2ccccc2[nH]1 | x | x | x | n | x | x
Cc1ccc(S(=O)(=O)N2CCN(C3CC4CCC3C4)CC2)cc1 (stereo unspecified) | 31.6µM | x | n | 8.91µM | 14.1µM | 31.6µM
CN1C(=O)C2CCCCN2c2ccc(C(=O)NCc3ccccc3Br)cc21 (stereo unspecified) | n | x | x | n | n | n
COCCN(C(=S)Nc1c(C)cccc1C)C(C)c1cccnc1 (stereo unspecified) | n | n | n | n | n | n
O=C(COc1ccc(Br)cc1)NNC(=S)NCc1ccccc1 | n | x | n | u | n | n
CCN1C(=O)[C@@H]2[C@H]3C(=CC[C@H]2C1=O)C(=O)[C@H]1OC1[C@H]3O (stereo partly specified) | x | x | n | x | x | x
COc1ccc(-c2nc3cnc(N4CCOCC4)nc3n(C[C@H]3CCCO3)c2=O)cc1 | x | x | n | n[0.501 µM] | x | x
CC(/C=N/NC(=O)c1cccnc1)=C\c1ccco1 | n | x | n | n[12.7 µM] | n | n
Cc1c([S+](=O)([O-])N2CCN([S+](=O)([O-])c3c(F)cccc3F)CC2)sc2ccc(Cl)cc12 | x | x | x | x | n | x
O=C(CN1C(=O)/C(=C\C=C\c2ccccc2)SC1=S)Nc1ccc(F)cc1 | n | n | n | n | n | n
O=C(CSc1nnc(COc2ccccc2)o1)Nc1nccs1 | n | u | n | n | n | 79µM

Screens as filed in PubChem.
